# Results reported in PubChem BioAssay.
# “And” between values parts separate entries of the source, which are not always exact repeats. Equal values may be shown once. Some of the results follow. Records with an inconclusive call do not appear. The source made the active and inactive calls.
# How the values were obtained:
# [1] = inhibitors of TNFa-induced NFkB p65 translocation, primary screen, imaging, HUVEC, MLSMR starter and 10KST1 sets (AID 438;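 active means inhibition above 20% together with a positive visual image hit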;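 further: compound added about 3h40 before a 20 min TNFalpha stimulation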;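 on inhibition: signal is the nuclear over cytoplasmic p65 intensity ratio per well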); settings: HUVEC TNFa-induced p65 nuclear translocation; cell count: measured here: nuclei count (cytotoxicity indicator), at 2.08 µM unless noted; inhibition: at 2 µM, stronger effect = higher value unless noted
# [2] = inhibitors of mutant huntingtin aggregation, primary screen, imaging, exon1htt(103Q)mCFP cells, high-content imaging (AID 483;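 active means visual image review flags a hit and inhibition of aggregation exceeds 20%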;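 further: compound exposure lasted 3 days before fixation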;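 on nuclei count: percent of the per-plate median nuclei count of sample wells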); settings: exon1htt(103Q)mCFP cell line, aggregate imaging, at 2 µM; inhibition of aggregation: stronger effect = higher value; nuclei count: measured here: cell count, toxicity
# [3] = inhibitors of E-selectin induction by TNFa, primary screen, imaging, HUVEC, immunofluorescence, MLSMR starter and 10KST1 sets (AID 487;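 active means visually confirmed hit in the image check and inhibition above 20%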;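 on inhibition: signal is fraction of cell area covered by stained E-selectin grains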;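 on nuclei count: 100% = median nuclei count of all wells on the same plate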); settings: HUVEC TNFalpha-induced E-selectin immunofluorescence imaging, at 2 µM; inhibition: stronger effect = higher value; nuclei count: measured here: cell number, toxicity
# [4] = DUSP6 inhibitors restoring Erk phosphorylation by chemical complementation, primary imaging in DUSP6-transfected HeLa (AID 609;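 active means compounds giving at least 50% inhibition in the cell-based MKP-3 phosphatase rescue imaging test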;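 on inhibition: phospho-Erk level distribution per well compared with pooled transfected vehicle control wells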); settings: HeLa MKP-3 transfected, phospho-Erk imaging KS statistic, at 10 µM
# [5] = molecular target: Dual specificity protein phosphatase 6 (Homo sapiens) (UniProt Q16828); assay: as above; settings: HeLa MKP-3 transfected, phospho-Erk imaging KS statistic, at 10 µM, stronger effect = higher value
# [6] = molecular target: Voltage-gated potassium channel subunit beta-2 (Rattus norvegicus) (UniProt P62483); assay: KvBeta enzyme negative modulators, primary screen, biochemical, NADPH fluorescence (AID 622;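 active means fluorescence slope higher than the sample average by over 3 SD, cut at about -0.22 in these data, passing the limit was not always enough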;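 further: slope of raw intensity against log time taken from 70 to 1610 s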); settings: recombinant KvBeta, 4-cyanobenzaldehyde reduction, at 10 µM, stronger effect = higher value
# [7] = molecular target: Voltage-gated potassium channel subunit beta-2 (Rattus norvegicus) (UniProt P62483); assay: KvBeta positive modulators, primary screen, biochemical, NADPH fluorescence (AID 623;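 active means NADPH fluorescence slope more negative than the mean of all samples by about 3 SD, 99.7% confidence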;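 further: fluorescence intensity change per second fitted from 20 to 320 s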); settings: Recombinant KvBeta, NADPH fluorescence decrease slope, 10 min; at 10 µM; stronger effect = lower value
# [8] = molecular target: Alpha-2C adrenergic receptor (Homo sapiens) (UniProt P18825); assay: modulators of alpha2C/GIRK thallium flux, primary screen, cell-based, HEK293 alpha2C/GIRK1/2 (AID 624;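 active means fluorescence slope after compound addition differing from the mean of all screened samples at 99.7% confidence, in either direction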;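 further: slope of fluorescence ratio to pre-addition baseline per second over 15 to 24 s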); settings: thallium flux BTC fluorescence, at 10 µM, actives lie on both sides
# [9] = inhibitors of larval lipid processing in zebrafish, primary screen, whole organism, PED6 fluorescence, gall bladder and intestine (AID 686;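 active means a full or partial loss of lipid-probe fluorescence in the fish gall bladder, intestine or both, judged by eye; inactive means no fluorescence loss, or compound toxic to the fish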;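 further: larvae 5 to 7 days old with five fish per well; signal comes from phospholipase A2 cleavage of quenched PED6 carried via bile; overnight exposure to compound and PED6 before scoring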); settings: Zebrafish larvae PED6 lipid processing, fluorescence scoring
# [10] = inhibitors of Chlamydomonas gravitaxis, primary screen, whole organism, Chlamydomonas reinhardtii, WT vs cilia-less mutant, absorbance, 96-well (AID 463189); settings: OD600 absorbance, 2 days, at 10 µM, stronger effect = higher value;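 further: 0% = wild type cc124 cells in DMSO and 100% = ciliumless bld1 mutant cells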
# [11] = inhibitors of Sendai virus-induced IRF3 signaling, primary screen, TLR/RLR signaling modifier project, cell-based, Sendai virus stimulus, luciferase, 10K MLSCN set (AID 602276;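 active means inhibition at or above 50% at 10 µM; inactive means inhibition below 50%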;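 further: firefly luciferase from ISG56 promoter only with Renilla not read in this screen; 0% = Sendai virus plus DMSO and 100% = medium plus DMSO without virus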); settings: HEK293 RL24 IRF3 luciferase reporter, at 10 µM, stronger effect = higher value
# [12] = inhibitors of poly I:C-induced TLR3 signaling, primary screen, cell-based, poly I:C stimulus, luciferase, 10K MLSCN set (AID 602277;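 active means inhibition of the reporter signal at or above 50%; inactive means inhibition below 50%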); settings: HEK293-TLR3 RL24 IRF3 luciferase reporter, at 10 µM, stronger effect = higher value
# [13] = molecular target: Solute carrier family 12 member 5 (Homo sapiens) (UniProt Q9H2X9); assay: KCC2 modulators in sodium-free buffer, confirmation, cell-based, HEK293 KCC2, thallium flux, secondary assay (AID 1713;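 active means thallium flux slope above the same plate's solvent-only control mean plus 3 SD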); settings: FluoZin2 fluorescence, at 10 µM, stronger effect = higher value
# PubChem AID 1714 = settings: HEK293-KCC2 + bumetanide/ouabain, thallium flux FluoZin2; at 10 µM; stronger effect = higher value
# [14] = molecular target: Solute carrier family 12 member 5 (Homo sapiens) (UniProt Q9H2X9); assay: KCC2 modulators without ouabain present, confirmation, cell-based, HEK293 KCC2, thallium flux, FluoZin2, secondary assay 2 (AID 1715;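 active means thallium flux slope more than 3 SD above or below the plate's solvent-only control mean, mostly below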;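 further: raw slope with 0.1% DMSO as baseline and bumetanide as block control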); settings: HEK293-KCC2, thallium flux FluoZin2 fluorescence; at 10 µM; actives lie on both sides
# [15] = thallium flux modulation in parental HEK cells, confirmation, counter-screen for KCC2 modulator project, cell-based, counterscreen 1 (AID 1716;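 active means thallium flux rate significantly above the same plate's solvent-only control wells, beyond their mean plus 3 SD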); settings: HEK293 parental cells, thallium flux FluoZin2, ouabain; at 10 µM; baseline-ratio fluorescence slope, 10–20 s after thallium
# [16] = molecular target: Solute carrier family 12 member 5 (Homo sapiens) (UniProt Q9H2X9); assay: KCC2 inhibitors and activators, ouabain retest, confirmation, HEK-KCC2 cells (AID 1717;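 active means thallium flux slope beyond 3 SD from same-plate DMSO control mean in most replicates, usually higher, sometimes lower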;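 further: slope of initial-normalized fluorescence between seconds 10 and 20 after thallium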); settings: HEK293-KCC2, thallium flux FluoZin2 fluorescence, at 10 µM, bidirectional: low = inhibitor, high = activator
# [17] = native HEK Tl+ uptake effects, second counter-screen – HEK cells, counterscreen 2, counter-screen for KCC2 modulator project, confirmation (AID 1718;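 active means thallium flux slope above the same plate's solvent-control mean plus 3 SD in both duplicate wells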;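 further: run without ouabain in cells lacking the KCC2 cotransporter; slope of fluorescence scaled to its starting value between 10 and 20 s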); settings: HEK293 parental, thallium flux FluoZin-2 fluorescence slope; at 10 µM
# [18] = measured here: cell density z-score
# [19] = measured here: nuclear c-Myc green intensity z-score
# [20] = measured here: nuclear pErk red intensity z-score, stronger effect = higher value
# Sequence of Solute carrier family 12 member 5 (Homo sapiens) (Q9H2X9 whole entry, looked up): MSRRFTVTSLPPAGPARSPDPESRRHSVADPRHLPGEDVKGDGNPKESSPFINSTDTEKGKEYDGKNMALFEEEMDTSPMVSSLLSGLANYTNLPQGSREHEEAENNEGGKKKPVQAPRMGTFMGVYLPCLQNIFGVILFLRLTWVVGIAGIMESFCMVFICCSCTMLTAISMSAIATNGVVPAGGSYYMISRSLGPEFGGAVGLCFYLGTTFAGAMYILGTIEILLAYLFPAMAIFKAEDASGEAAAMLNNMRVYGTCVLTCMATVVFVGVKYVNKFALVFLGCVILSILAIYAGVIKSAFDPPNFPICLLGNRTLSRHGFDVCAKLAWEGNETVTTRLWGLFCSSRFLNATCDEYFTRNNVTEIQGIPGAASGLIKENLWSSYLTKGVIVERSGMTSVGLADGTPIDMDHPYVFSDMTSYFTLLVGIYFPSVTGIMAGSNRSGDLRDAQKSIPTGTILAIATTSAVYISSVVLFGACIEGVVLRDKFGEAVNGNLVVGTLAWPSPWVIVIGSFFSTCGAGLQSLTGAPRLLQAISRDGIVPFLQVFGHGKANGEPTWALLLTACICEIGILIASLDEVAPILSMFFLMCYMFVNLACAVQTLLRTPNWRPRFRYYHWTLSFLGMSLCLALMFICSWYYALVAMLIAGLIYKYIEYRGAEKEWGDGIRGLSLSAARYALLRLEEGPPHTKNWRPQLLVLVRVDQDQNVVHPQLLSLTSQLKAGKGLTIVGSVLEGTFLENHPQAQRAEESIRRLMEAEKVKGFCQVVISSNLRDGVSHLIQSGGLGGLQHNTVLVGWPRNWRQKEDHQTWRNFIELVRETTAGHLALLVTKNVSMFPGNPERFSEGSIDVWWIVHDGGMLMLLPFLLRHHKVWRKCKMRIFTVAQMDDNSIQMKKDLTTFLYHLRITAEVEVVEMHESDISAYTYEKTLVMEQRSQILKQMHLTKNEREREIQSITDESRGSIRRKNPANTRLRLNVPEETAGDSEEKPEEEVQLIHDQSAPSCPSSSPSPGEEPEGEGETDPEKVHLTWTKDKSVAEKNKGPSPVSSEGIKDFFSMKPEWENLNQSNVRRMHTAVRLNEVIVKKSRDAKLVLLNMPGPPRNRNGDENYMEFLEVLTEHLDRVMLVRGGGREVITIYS
# Sequence of Voltage-gated potassium channel subunit beta-2 (Rattus norvegicus) (P62483 whole entry, looked up): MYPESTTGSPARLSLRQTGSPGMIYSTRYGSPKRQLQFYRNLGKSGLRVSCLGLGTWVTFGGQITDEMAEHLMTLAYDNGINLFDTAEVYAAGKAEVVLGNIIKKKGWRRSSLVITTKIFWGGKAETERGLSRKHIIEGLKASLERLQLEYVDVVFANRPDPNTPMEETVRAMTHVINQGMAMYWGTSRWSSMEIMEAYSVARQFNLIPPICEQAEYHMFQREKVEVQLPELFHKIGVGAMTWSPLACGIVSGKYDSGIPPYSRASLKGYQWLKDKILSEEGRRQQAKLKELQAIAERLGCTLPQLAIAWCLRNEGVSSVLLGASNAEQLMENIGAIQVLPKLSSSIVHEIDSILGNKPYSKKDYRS
# Sequence of Alpha-2C adrenergic receptor (Homo sapiens) (P18825 whole entry, looked up): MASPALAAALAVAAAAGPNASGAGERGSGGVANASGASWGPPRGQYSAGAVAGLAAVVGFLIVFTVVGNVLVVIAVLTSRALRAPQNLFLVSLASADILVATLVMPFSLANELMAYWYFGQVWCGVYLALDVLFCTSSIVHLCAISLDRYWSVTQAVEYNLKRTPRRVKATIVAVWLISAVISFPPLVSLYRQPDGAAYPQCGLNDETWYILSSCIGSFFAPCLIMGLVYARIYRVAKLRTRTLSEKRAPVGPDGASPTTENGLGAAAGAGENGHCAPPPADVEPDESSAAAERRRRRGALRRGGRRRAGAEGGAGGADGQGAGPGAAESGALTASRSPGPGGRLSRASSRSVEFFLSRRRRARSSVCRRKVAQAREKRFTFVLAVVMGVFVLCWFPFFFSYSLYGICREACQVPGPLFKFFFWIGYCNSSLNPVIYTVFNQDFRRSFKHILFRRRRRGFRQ
# Sequence of Dual specificity protein phosphatase 6 (Homo sapiens) (Q16828 whole entry, looked up): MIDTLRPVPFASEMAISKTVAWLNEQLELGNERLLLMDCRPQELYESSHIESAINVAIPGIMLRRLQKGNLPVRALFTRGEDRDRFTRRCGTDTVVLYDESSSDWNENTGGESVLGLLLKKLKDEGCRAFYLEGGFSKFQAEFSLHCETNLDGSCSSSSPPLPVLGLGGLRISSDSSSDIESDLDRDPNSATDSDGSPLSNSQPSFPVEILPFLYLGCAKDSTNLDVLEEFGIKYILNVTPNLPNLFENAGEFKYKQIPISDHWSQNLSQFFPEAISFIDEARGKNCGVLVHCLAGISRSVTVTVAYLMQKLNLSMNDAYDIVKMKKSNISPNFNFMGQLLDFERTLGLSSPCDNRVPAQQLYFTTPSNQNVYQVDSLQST
compound,measurement,setting,value
Clc1ccc(CSC(Cn2ccnc2)c2ccc(Cl)cc2Cl)cc1 (stereo unspecified),cell count,[1],639
same,inhibition,[1],"3.8% [at 2 µM, stronger effect = higher value, 0% TNFa-plus-vehicle, 100% no-TNFa wells] (inactive)"
same,inhibition of aggregation,[2],-3.9% (inactive)
same,nuclei count,[2],108%
same,inhibition,[3],-57.9% (inactive)
same,nuclei count,[3],120%
same,z-score,"[4]; measured here: cell density z-score, cells stimulated with TPA for 15 min",0.528
same,z-score,"[4]; measured here: nuclear c-Myc green intensity z-score, cells stimulated with TPA for 15 min",0.633
same,z-score,"[4]; measured here: nuclear pErk red intensity z-score, stronger effect = higher value, cells stimulated with TPA for 15 min",0.478
same,inhibition,[5],10.2% [cells stimulated with TPA for 15 min] (inactive)
same,fluorescence slope,[6],-0.531 (inactive)
same,NADPH fluorescence slope,[7],-3.2e-05 (inactive)
same,slope,[8],0.0071 (inactive)
same,outcome,[9],inactive; toxic [screened at 20 µM (by protocol)]
same,inhibition,[10],31.3% (inactive)
same,inhibition,[11],13.2% (inactive)
same,inhibition,[12],7.53% (inactive)
O=c1c2ccccc2[se]n1-c1ccccc1,cell count,[1],504
same,inhibition,[1],-10.8% (inactive)
same,inhibition of aggregation,[2],7.2% (inactive)
same,nuclei count,[2],84.9%
same,inhibition,[3],-42.3% (inactive)
same,nuclei count,[3],117%
same,z-score,[4]; [18],1
same,z-score,[4]; [19],0.0235
same,z-score,[4]; [20],-0.954
same,inhibition,[5],7.39% (inactive)
same,fluorescence slope,[6],-0.437 (inactive)
same,NADPH fluorescence slope,[7],-0.000217 (active)
same,slope,[8],0.00458 (inactive)
same,outcome,[9],inactive
same,inhibition,[10],6.32% (inactive) and 27.8% (inactive)
same,inhibition,[11],0.283% (inactive)
same,inhibition,[12],12.7% (inactive)
CC(CCc1ccccc1)NC(C)C(O)c1ccc(O)cc1 (stereo unspecified),cell count,[1],697
same,inhibition,[1],2% (inactive)
same,inhibition of aggregation,[2],19.5% (inactive)
same,nuclei count,[2],96.6%
same,inhibition,[3],-54.5% (inactive)
same,nuclei count,[3],119%
same,z-score,[4]; [18],-0.115
same,z-score,[4]; [19],-1.79
same,z-score,[4]; [20],-1.46
same,inhibition,[5],10.2% (inactive)
same,fluorescence slope,[6],-0.468 (inactive)
same,NADPH fluorescence slope,[7],4.8e-05 (inactive)
same,slope,[8],0.00919 (inactive)
same,outcome,[9],inactive
same,inhibition,[10],8.38% (inactive) and -4.76% (inactive)
same,inhibition,[11],-11.1% (inactive)
same,inhibition,[12],12% (inactive)
COc1cc(-n2c(=S)[nH]c3ccc(C)cc3c2=O)c(Cl)cc1Cl,normalised thallium flux (F/F0 slope),[13],0.0155 (active)
same,normalized thallium flux,PubChem AID 1714,0.0563 (active)
same,normalized thallium flux,[14],0.0344 (inactive)
same,thallium flux rate (normalised fluorescence),[15],0.0674 (active)
same,"raw Tl+ flux slope (below DMSO = inhibition, above = activation)",[16],0.0437 (active)
same,thallium flux slope,[17],0.0196 (active)
COc1ccc(OC)c([C@@H](O)[C@H](C)NC(C)(C)C)c1,cell count,[1],671
same,inhibition,[1],-4.8% (inactive)
same,inhibition of aggregation,[2],-2.8% (inactive)
same,nuclei count,[2],95.5%
same,inhibition,[3],-81.3% (inactive)
same,nuclei count,[3],138%
same,z-score,[4]; [18],0.193
same,z-score,[4]; [19],0.685
same,z-score,[4]; [20],0.252
same,inhibition,[5],23.2% (inactive)
same,fluorescence slope,[6],-0.517 (inactive)
same,NADPH fluorescence slope,[7],-5.7e-05 (inactive)
same,slope,[8],0.00439 (inactive)
same,outcome,[9],inactive
same,inhibition,[10],17.4% (inactive)
same,inhibition,[11],2.13% (inactive)
same,inhibition,[12],33.4% (inactive)
CCC(COC(=O)c1cc(OC)c(OC)c(OC)c1)(c1ccccc1)N(C)C (stereo unspecified),cell count,[1],445
same,inhibition,[1],-6.3% (inactive)
same,inhibition of aggregation,[2],12.7% (inactive)
same,nuclei count,[2],92.2%
same,inhibition,[3],-6.1% (inactive)
same,nuclei count,[3],92.2%
same,z-score,[4]; [18],-0.162
same,z-score,[4]; [19],0.437
same,z-score,[4]; [20],-0.404
same,inhibition,[5],3.45% (inactive)
same,fluorescence slope,[6],-0.498 (inactive)
same,NADPH fluorescence slope,[7],-7.2e-05 (inactive)
same,slope,[8],0.00446 (inactive)
same,outcome,[9],inactive
same,inhibition,[10],-3.48% (inactive)
same,inhibition,[11],1.96% (inactive)
same,inhibition,[12],35% (inactive)
